Measured values reported in PubChem BioAssay (Tox21).
Values joined by “and” are separate entries in the source; they are usually repeats but may differ in a detail not shown here. Identical values can stand only once. Inconclusive results are not listed. Where a structure was tested more than once in an assay, its records may differ in their call. Active and inactive are the calls of the source. The call rests on the fitted dose curve; in most records, active means well fitted cell-killing curve with a large enough effect in the repeat runs; inconclusive means weak or mixed curves; inactive means no such curve, though single readings can be large or run the other way.

Assay: qHTS assay to identify small molecule agonists of the peroxisome proliferator-activated receptor delta (PPARd) signaling pathway - cell viability counter screen (AID 743211); further: nearly all actives have a fitted effect of over 55% in size
Conditions: PPARd-bla HEK293H viability, CellTiter-Glo luminescence, 17 h; series mostly up to 62.6 µM; activity change, negative = cytotoxicity: at the top concentration
From the text: U.S. Tox21 Program National Center for Advancing Translational Sciences [NCATS] NIH Chemical Genomics Center [NCGC] U.S. Environmental Protection Agency [EPA] National Institutes of Environmental Health Sciences [NIEHS] National Toxicology Program [NTP] U.S. Food and Drug Administration [FDA] Tox21 Assay Overview: The peroxisome proliferator-activated receptors (PPARs) are lipid-activated transcription factors of the nuclear receptor superfamily with three distinct subtypes namely PPAR alpha, PPAR delta (PPARd) and PPAR gamma. All these subtypes heterodimerizes with Retinoid X receptor (RXR) and have different physiological functions. […] To identify the compounds that activate PPAR-delta signaling, GeneBLAzer PPAR delta UAS-bla HEK293H cell line (Invitrogen, Carlsbad, CA, USA) containing a beta-lactamase reporter gene under the control of an Upstream Activator Sequence (UAS) was used to screen the Tox21 compound library. The cytotoxicity of the Tox21 compound library against the PPARd-bla cell line was tested in parallel by measuring the cell viability using CellTiter-Glo assay (Promega, Madison, WI) in the same wells.
Tox21 Assay Protocol Summary: PPARd-bla cells were dispensed at 3000 cells/6uL/well in 1536-well black wall/clear bottom plates using a Multidrop Combi (Thermo Fisher Scientific, Waltham, MA) dispenser. After the assay plates were incubated at 37 C and 5% CO2 for 5 h, 23 nL of compounds dissolved in DMSO, positive controls or DMSO only was transferred to the assay plate by a Pintool station (Kalypsys, San Diego, CA). The assay plates were incubated at 37C for 17 h. After 1 uL of LiveBLAzerTM B/G FRET substrate was added using a Bioraptr Flying Reagent Dispenser (FRD) workstation (Beckman Coulter, Indianapolis, IN, USA), the plates were incubated at room temperature for 2 h, and fluorescence intensity was measured by an Envision plate reader (PerkinElmer, Shelton, CT). For cell viability readout that measures cytotoxicity, 3 ul/well of CellTiter-Glo reagent was added into the assay plates using a Bioraptr FRD. After 30 min incubation at room temperature, the luminescence intensity in the plates was measured using a ViewLux plate reader (PerkinElmer).
On the % scale 0 is the no-effect control and ±100 the full control effect; potency means the concentration at half of the fitted maximal effect.

Structure (SMILES) | Potency | activity change, negative = cytotoxicity
CN1C[C@H](CNC(=O)OCc2ccccc2)C[C@@H]2c3cccc4c3c(cn4C)C[C@H]21 | 26.6 µM (active) | –
C=CC(=O)OC | – | 1.38% [at 81.1 µM] (inactive)
C(=NC1CCCCC1)=NC1CCCCC1 | inactive and 21.9 µM (active) | –
CN1C(=O)C(O)N=C(c2ccccc2)c2cc(Cl)ccc21 (stereo not given) | – | 2.49% [at 81.1 µM] (inactive)
Cc1ccc2ccccc2c1 | – | 7.92% (inactive)
Clc1cc(C(Cl)(Cl)Cl)cnc1Cl | – | -18.5% (inactive)
Clc1ccc(C2(Cn3cncn3)CC(Br)CO2)c(Cl)c1 (stereo not given) | – | -6.83% (inactive)
O=Cc1ccc2c(c1)OCO2 | – | 6.78% (inactive)
CC(Cl)Cl | – | 4.69% (inactive)
O=S(=O)(O)C(F)(F)C(F)(F)C(F)(F)C(F)(F)F | – | 11.9% [at 81.1 µM] (inactive)
CCOC(=O)COc1cc(-c2nn(C)c(OC(F)F)c2Cl)c(F)cc1Cl | – | 11.4% (inactive)
O=C(O)C(F)(F)C(F)(F)C(F)(F)C(F)(F)C(F)(F)C(F)(F)C(F)(F)C(F)(F)C(F)(F)C(F)(F)F | – | 2.51% (inactive)
C=C(C#N)CCC#N | – | -1.55% (inactive)
Brc1ccccc1 | – | 1.75% (inactive)
C[C@H]1CNCCc2ccc(Cl)cc21 | – | -14% (inactive)
[O-][Cl+]O | – | 12.8% (inactive)
Cc1ccccc1CCl | – | 1.88% (inactive)
COCCOCCO | – | -16.5% (inactive)
CCCN(CC1CC1)c1c([N+](=O)[O-])cc(C(F)(F)F)cc1[N+](=O)[O-] | – | 0.0965% (inactive)
COc1nn(C(=O)NS(=O)(=O)c2ccccc2OC(F)(F)F)c(=O)n1C | – | 7.93% (inactive)

Structure (SMILES) | Potency | activity change, negative = cytotoxicity
Cc1cc(=O)[nH]o1 | – | 1.89% [at 81.1 µM] (inactive)
BrCCCCBr | – | 2.08% (inactive)
Clc1cccc2ccccc12 | – | 3.65% (inactive)
COc1ccc(-c2ccccc2)cc1NNC(=O)OC(C)C | – | -18.4% [at 81.1 µM] (inactive)
Sc1ccccc1Cl | – | -2.57% (inactive)
CCCCN=C=O | – | -0.0218% (inactive)
CC(C)(Cl)[N+](=O)[O-] | – | 2.39% [at 81.1 µM] (inactive)
CCO[C@H]1O[C@@H]2OC3(C)CC[C@H]4[C@H](C)CC[C@@H]([C@H]1C)[C@@]24OO3 | – | -20% (inactive)
N#Cc1ccc(Cl)cc1 | – | 3.5% (inactive)
CC(=O)[C@H]1CC[C@H]2[C@@H]3CC[C@H]4C[C@](C)(O)CC[C@]4(C)[C@H]3CC[C@]12C | – | 0.892% (inactive)
O=NN1CCCCCC1 | – | 1.76% (inactive)
Nc1ccc([N+](=O)[O-])cc1[N+](=O)[O-] | – | 0.0574% (inactive)
C=CC(C)=O | – | 1.33% (inactive)
CCCCN(N=O)C(=N)N[N+](=O)[O-] | – | -0.344% [at 81.1 µM] (inactive)
CCOP(O)OCC | – | 6.95% (inactive)
O=C(NCc1cccnc1)Nc1ccc([N+](=O)[O-])cc1 | – | -5.76% (inactive)
Cc1ccccc1C(=O)Nc1cccc(OC(C)C)c1 | – | -19.3% (inactive)
ClC=C(Cl)Cl | – | 5.77% [at 81.1 µM] (inactive)
CCCCC(O)(Cn1cncn1)c1ccc(Cl)cc1Cl (stereo not given) | 54.9 µM (active) | –
C[C@@H]1CC[C@H]2[C@@H](C)C(=O)O[C@@H]3O[C@@]4(C)CC[C@@H]1[C@]32OO4 | – | 6.49% (inactive)
